Assay results taken from ChEMBL document CHEMBL3988442, “University of Dundee, Small-Polar-MMV Screening Library” (2021).
For some of these results: Results with a measured potency or affinity are listed apart.

What was measured:
Parameters in all cases: scale not given: direction of the effect not stated beside the values
[1] = target: Protein translocase subunit SecA (Escherichia coli (strain K12)) (UniProt P10408); experiment: Assay to Identify E. coli SecA ATPase Inhibitors; assay type: functional; conditions: 30 µM
Protein translocase subunit SecA (Escherichia coli (strain K12)), sequence (P10408 whole entry): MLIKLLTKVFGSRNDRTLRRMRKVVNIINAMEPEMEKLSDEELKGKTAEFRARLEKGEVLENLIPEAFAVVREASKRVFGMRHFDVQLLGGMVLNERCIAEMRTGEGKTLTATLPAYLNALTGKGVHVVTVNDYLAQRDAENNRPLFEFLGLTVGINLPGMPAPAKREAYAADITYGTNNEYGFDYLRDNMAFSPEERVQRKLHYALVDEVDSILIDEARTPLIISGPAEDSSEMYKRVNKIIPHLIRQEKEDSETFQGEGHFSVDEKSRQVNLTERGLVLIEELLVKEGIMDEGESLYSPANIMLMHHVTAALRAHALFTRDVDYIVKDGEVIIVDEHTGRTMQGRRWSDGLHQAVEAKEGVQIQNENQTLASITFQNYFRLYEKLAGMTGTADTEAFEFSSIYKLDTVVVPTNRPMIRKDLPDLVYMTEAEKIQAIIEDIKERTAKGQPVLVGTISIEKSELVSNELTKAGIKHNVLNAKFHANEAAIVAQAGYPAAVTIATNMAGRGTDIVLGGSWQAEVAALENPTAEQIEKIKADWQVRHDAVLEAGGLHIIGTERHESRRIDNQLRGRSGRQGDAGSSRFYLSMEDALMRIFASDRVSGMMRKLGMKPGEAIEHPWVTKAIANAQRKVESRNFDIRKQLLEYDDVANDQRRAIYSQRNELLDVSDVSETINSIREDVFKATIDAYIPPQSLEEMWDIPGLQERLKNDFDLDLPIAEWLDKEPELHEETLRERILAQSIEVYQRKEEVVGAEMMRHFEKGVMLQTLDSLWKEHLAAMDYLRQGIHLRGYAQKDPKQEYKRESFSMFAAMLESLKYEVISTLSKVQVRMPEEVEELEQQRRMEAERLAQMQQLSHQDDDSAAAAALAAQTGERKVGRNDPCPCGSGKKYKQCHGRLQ

[2] = target: T1, Ubiquitin-activating enzyme e1, putative (Leishmania donovani (strain BPK282A1)) (UniProt E9BSI1); experiment: Leishmania donovani Ubiquitin Activating Enzyme (LdE1); assay type: functional; conditions: 30 µM
T1 sequence (whole entry): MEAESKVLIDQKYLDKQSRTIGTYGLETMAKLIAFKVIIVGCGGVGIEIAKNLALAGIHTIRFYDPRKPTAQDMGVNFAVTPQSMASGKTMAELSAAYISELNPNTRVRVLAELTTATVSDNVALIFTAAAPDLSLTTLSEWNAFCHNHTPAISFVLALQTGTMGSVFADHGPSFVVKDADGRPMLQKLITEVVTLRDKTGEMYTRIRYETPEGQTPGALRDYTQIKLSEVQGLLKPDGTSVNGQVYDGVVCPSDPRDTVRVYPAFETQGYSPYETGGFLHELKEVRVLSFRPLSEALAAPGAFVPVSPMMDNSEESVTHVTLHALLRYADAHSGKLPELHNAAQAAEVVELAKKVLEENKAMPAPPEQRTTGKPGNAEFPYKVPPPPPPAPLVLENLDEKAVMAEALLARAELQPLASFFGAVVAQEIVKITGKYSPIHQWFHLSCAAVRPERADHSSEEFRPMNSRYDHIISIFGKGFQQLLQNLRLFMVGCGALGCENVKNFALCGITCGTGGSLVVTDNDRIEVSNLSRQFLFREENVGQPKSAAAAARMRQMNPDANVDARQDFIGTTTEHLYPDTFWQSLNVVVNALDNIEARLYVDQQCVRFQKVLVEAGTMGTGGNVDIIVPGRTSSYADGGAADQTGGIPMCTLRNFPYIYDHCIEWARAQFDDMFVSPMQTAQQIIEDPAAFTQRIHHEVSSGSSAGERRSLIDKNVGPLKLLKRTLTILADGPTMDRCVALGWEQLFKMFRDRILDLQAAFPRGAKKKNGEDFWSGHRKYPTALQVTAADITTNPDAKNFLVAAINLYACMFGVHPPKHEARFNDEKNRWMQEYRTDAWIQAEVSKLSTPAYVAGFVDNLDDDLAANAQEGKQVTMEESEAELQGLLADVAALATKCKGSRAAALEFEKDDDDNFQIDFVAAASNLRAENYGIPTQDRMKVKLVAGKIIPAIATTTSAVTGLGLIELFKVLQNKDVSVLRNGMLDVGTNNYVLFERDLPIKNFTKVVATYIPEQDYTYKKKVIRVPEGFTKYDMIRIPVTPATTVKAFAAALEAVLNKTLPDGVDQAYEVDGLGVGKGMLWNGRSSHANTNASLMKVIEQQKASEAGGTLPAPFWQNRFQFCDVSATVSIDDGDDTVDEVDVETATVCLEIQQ

[3] = target: AMP-activated protein kinase, AMPK (Homo sapiens) (UniProt P54646+O43741+P54619+Q9UGJ0+Q9Y478+Q13131+Q9UGI9); experiment: AMP-dependent Kinase enzyme assay. An in vitro enzyme assay that detects ADP turnover that is directly proportional to AMPK activity. This uses naive AMPK that is activated during the assay with MK-8722; assay type: functional; conditions: 30 µM
[4] = target: Sialic acid-binding Ig-like lectin 9 (Homo sapiens) (UniProt Q9Y336); experiment: Hs-Siglec9 ALPHAscreen SOP 20170721; conditions: 10 µM
Sialic acid-binding Ig-like lectin 9 (Homo sapiens), sequence (Q9Y336 whole entry): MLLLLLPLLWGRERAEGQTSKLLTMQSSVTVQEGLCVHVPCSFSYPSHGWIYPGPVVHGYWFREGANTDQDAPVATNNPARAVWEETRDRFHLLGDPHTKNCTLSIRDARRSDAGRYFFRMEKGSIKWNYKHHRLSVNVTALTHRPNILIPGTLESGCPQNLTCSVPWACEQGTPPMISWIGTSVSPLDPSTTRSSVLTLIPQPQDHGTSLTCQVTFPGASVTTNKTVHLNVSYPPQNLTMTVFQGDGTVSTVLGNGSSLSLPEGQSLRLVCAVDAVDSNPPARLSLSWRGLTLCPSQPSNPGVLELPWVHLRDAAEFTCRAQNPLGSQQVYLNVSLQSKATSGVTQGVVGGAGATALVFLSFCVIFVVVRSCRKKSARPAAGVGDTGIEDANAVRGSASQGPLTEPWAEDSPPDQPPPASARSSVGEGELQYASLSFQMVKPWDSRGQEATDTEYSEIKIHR

Trypanosoma cruzi = experiment: Trypanosoma cruzi phosphomannomutase and mannose-1-phosphate guanylyltransferase assay; assay type: functional; conditions: 10 µM
[5] = target: T2, Arginase-2, mitochondrial (Homo sapiens) (UniProt P78540); experiment: in vitro enzyme assay to detect the production of urea directly proportional to the activity of Arginase II; assay type: functional; conditions: 33.3 µM; also: in the data most compounds retested in dose-response had high values
T2 sequence (whole entry): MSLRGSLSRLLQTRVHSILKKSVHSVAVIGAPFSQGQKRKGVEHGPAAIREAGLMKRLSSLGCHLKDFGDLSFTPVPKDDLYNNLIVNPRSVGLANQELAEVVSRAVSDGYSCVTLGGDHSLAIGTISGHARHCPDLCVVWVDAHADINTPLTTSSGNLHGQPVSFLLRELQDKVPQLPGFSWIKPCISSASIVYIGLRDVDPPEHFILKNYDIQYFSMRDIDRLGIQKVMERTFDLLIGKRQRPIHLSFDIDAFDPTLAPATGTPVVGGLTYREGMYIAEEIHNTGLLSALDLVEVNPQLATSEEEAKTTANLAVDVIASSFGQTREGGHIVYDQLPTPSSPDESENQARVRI

[6] = target: T3, Proteasome subunit beta (Trypanosoma cruzi) (UniProt O96673); experiment: Trypanosoma cruzi proteasome chymotrypsin-like activity (TcProtChymo) assay.; also: in the data most compounds retested in dose-response had high values; assay type: functional; conditions: 9.37 µM
T3 sequence (whole entry): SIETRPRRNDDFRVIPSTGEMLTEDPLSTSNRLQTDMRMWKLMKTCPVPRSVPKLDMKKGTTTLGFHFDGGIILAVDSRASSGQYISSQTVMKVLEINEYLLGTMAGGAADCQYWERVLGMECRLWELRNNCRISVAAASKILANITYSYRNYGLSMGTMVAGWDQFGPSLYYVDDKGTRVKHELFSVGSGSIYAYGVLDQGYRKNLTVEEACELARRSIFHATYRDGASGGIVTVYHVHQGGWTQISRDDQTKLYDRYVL

Homo sapiens = species on record: Homo sapiens; experiment: To identify inhibition of the IFN signalling (Jak-Stat) pathway via expression of an eGFP reporter gene under the control of an IFN-stimulated response element (ISRE) containing MxA promoter.; assay type: functional; conditions: 30 µM
[7] = target: T4, Tyrosyl-tRNA synthetase, putative (Trypanosoma cruzi (strain CL Brener)) (UniProt Q4DSP6); experiment: Trypanosoma cruzi tyrosyl tRNA synthetase (TcYRS) _High Tyrosine SOP; assay type: functional; conditions: 30 µM; also: in the data most compounds retested in dose-response had high values
T4 sequence (whole entry): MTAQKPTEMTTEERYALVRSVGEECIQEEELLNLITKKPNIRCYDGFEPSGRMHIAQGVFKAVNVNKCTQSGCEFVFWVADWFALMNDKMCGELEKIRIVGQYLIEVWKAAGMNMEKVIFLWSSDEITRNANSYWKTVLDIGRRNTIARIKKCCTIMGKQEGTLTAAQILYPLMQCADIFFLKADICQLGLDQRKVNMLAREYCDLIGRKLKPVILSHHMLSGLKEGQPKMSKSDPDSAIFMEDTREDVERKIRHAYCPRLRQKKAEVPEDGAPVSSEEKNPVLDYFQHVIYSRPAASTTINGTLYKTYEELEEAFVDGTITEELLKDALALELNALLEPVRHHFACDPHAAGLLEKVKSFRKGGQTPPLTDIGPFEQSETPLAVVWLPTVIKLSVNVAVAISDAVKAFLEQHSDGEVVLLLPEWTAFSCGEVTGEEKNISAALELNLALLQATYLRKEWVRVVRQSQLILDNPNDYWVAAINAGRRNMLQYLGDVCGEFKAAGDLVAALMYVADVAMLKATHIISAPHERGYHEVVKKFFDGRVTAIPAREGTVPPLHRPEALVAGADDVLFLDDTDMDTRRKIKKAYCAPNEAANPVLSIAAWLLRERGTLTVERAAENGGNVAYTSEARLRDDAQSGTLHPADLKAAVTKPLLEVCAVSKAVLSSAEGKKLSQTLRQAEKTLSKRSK

[8] = target: T4, Tyrosyl-tRNA synthetase, putative (Trypanosoma cruzi (strain CL Brener)); experiment: Trypanosoma cruzi tyrosyl tRNA synthetase (TcYRS) SOP; assay type: functional; conditions: 30 µM
[9] = target: Chromo domain-containing protein 1 (Saccharomyces cerevisiae (strain ATCC 204508 / S288c) (Baker's yeast)) (UniProt P32657); experiment: ScCHD-1 Enzyme Inhibition Assay; assay type: functional; conditions: 30 µM; also: in the data most compounds retested in dose-response had high values
Chromo domain-containing protein 1 (Saccharomyces cerevisiae (strain ATCC 204508 / S288c) (Baker's yeast)), sequence (P32657 whole entry, the tested form may be a part): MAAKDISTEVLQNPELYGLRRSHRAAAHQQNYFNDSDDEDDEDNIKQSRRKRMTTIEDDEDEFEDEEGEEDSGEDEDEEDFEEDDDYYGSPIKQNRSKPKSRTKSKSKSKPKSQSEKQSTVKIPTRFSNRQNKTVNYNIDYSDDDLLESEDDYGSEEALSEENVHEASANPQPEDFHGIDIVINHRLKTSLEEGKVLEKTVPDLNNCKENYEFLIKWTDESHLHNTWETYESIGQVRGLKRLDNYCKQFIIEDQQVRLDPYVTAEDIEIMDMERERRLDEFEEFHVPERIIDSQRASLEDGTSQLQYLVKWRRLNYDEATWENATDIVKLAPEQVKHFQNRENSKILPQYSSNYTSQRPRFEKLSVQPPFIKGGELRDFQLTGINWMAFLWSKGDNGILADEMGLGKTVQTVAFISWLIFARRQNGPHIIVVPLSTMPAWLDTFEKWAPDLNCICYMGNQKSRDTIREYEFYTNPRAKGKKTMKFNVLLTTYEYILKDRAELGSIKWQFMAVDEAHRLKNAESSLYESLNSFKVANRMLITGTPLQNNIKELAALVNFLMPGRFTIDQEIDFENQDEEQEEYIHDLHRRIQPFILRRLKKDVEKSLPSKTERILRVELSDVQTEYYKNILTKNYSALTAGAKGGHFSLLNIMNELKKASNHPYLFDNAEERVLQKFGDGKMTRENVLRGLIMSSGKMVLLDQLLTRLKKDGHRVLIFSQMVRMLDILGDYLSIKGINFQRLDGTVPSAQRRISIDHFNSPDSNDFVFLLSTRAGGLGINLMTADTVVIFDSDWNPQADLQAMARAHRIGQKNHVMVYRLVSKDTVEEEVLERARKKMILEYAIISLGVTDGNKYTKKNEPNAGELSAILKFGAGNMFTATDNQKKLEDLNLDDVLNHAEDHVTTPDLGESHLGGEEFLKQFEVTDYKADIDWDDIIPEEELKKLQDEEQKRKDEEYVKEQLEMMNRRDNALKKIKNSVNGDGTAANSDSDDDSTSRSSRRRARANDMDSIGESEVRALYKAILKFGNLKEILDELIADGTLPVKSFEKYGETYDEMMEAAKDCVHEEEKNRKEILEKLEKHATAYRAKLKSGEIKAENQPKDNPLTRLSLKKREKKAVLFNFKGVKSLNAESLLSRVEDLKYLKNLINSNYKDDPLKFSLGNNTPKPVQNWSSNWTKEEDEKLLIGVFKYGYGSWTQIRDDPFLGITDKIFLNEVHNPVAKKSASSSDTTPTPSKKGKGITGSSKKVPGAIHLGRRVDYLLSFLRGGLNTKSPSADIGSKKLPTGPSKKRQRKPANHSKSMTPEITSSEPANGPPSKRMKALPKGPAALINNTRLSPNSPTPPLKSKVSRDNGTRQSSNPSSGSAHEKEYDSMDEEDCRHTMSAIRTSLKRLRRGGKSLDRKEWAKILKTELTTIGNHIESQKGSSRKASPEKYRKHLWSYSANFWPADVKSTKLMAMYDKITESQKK

SMILES | Percent Effect [1] [%] | Percent Effect [2] [%] | Percent Effect [3] [%] | Percent Effect [4] [%] | Percent Effect (Trypanosoma cruzi) [%] | Percent Effect [5] [%] | Percent Effect [6] [%] | Percent Effect (Homo sapiens) [%] | Percent Effect [7] [%] | Percent Effect [8] [%] | Percent Effect [9] [%]
O=C(CCc1ccc(O)cc1)N1CCC(Cc2ccc(CO)cc2)C1 (configuration not stated) | -2.29 | 6.94 | 21.8 | -5.94 | -2.82 | 1.32 | 8.6 | -10.8 | 5.26 | 12.8 | -1.12
COCC(=O)N1CCCC1c1cc(Nc2nnc(C)s2)nc(C)n1 (configuration not stated) | -7.56 | 0 | -6.16 | 10.2 | 7.09 | -3.96 | -2.38 | 8.53 | 4.25 | 8.97 | -5.17
O=C(NCc1ccccc1)N1CCC2(CC(=O)N(c3ccsc3)C2)C1 (configuration not stated) | -1.66 | 0 | 3.29 | 0.825 | 0.977 | 0.417 | 2.45 | -9.22 | 85.2 | 6.1 | -1.83
COCc1nc(C(=O)N2CCCCC2Cn2cccn2)cs1 (configuration not stated) | -1.64 | -7.89 | -1.7 | -2.08 | 6.82 | -3.24 | -0.761 | -20.6 | 0.493 | 3.7 | 3.28
CCC(=O)N1Cc2nccn2CC(CN(C)Cc2cccnc2)C1 (configuration not stated) | -1.64 | 13.3 | 10.6 | -7.3 | -4.72 | 1.17 | 7.49 | -7.96 | 4.25 | 8.97 | -6.9
CC(O)CN1CCN(C(=O)CN(C)c2cnccn2)CC1 (configuration not stated) | 3.16 | 5.41 | -4.8 | 6.58 | -2.12 | -70 | 16.6 | 5.3 | 3.7 | 4.88 | -5.99
CCCNC(=O)N1CCC(Oc2cc(C)ccc2F)(C(=O)O)CC1 | -2.42 | 9.72 | -3.19 | 22.9 | 6.9 | 24.3 | 1.75 | -5.25 | -1.05 | 10.3 | -1.57
COc1cccc(CCC2CCCN(C(=O)c3n[nH]c4c3CCC4)C2)c1 (configuration not stated) | -4.51 | -18.9 | 3.21 | 4.19 | -1.35 | -8.1 | 5.69 | 46.1 | 11.1 | 2.44 | -1.85
CCS(=O)(=O)N1CCC2(CCC2NC(=O)c2ccn(C)c2)CC1 (configuration not stated) | -3.75 | 10.8 | 1.1 | -0.914 | 3.62 | -6.69 | 18.8 | -26 | 4.32 | 15.4 | -3.62
Cc1ccc(CN2CCc3ncnc(-c4cccnc4)c3CC2)o1 | -3.48 | -2.67 | 0.55 | 8.87 | -0.772 | -5.91 | 8.72 | -10.7 | 2.08 | 0 | -3.74
O=C([C@@H]1CCO[C@@H]2CCN(Cc3cccnc3)C[C@H]21)N1CCCCO1 | -2.75 | 14.7 | 2.91 | 5.02 | -1.57 | -6.51 | 11.5 | 17.3 | 4.23 | 7.69 | -7.97
Cc1cccc2c1cnn2CCC(=O)NCC(=O)N(C)C | -1.87 | 1.33 | 12.2 | 7.1 | -6.68 | -10 | 14.2 | 3.37 | 4.23 | 7.69 | -10.3
Cc1c[nH]nc1C1CCN(S(=O)(=O)N(C)C)CC1 | -3.15 | 1.35 | -2.65 | 1.12 | -7.12 | -1.16 | -3.59 | 9.82 | 2.15 | 6.49 | -2.55
COc1ccc(CCN2CCc3c(nc(C4CC4)n3C)C2)cc1 | -2.18 | 18.2 | -12.2 | -0.11 | -3.18 | 0.356 | 9.12 | 18.2 | 6.8 | 2.44 | -7.4
Cc1ccc(N2CC3(CCN(c4nccs4)C3)C2)nn1 | 0.227 | 2.74 | 1.72 | 6.68 | -0.794 | 0.798 | 14 | 0.564 | 5.21 | 11.1 | 0.982
OC(COc1ccccc1)CN1CCC(c2ccn[nH]2)CC1 (configuration not stated) | -2.35 | 15.2 | -5.68 | 0.333 | -4.82 | 3.04 | 2.05 | -21.8 | 2.46 | 13.9 | -2.28
Cn1ccc(CN2CCC(c3ccccc3)CC2)cc1=O | -7.43 | 15.6 | -2.22 | 11.1 | -0.374 | 3.92 | 8.11 | 14.7 | 8.74 | 19.5 | -7.5
